Screening results from PubChem BioAssay.
DT40 TDP1 no CPT: qHTS for Inhibitors of human tyrosyl-DNA phosphodiesterase 1 (TDP1): qHTS in cells in absence of CPT | DT40 Tdp1-/- hTDP1 cells, no CPT, ATP luminescence, 48 h | Potency, µM (series often up to 46.2 µM), usual class: inhibitors | 420,000 tested, 15% active; note: nearly all actives have a fitted effect of over 55% in size
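Growth kinetics read by CellTiter-Glo luminescence after ≥48 hr at 37 °C. Cells: DT40 Tdp1-/- stably carrying human TDP1, 400 per well, compound exposure in the absence of CPT (DMSO vehicle).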
Giardia kill: kills Giardia lamblia | Giardia lamblia trophozoite viability | activity change, % at 7.66 µM, hits read low | 340,000 tested, 0.15% active | AID 540267; in the data active = activity change below about -80%; inconclusive = between about -30% and that limit;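 note: parasites exposed to compound for two days anaerobically before the ATP read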
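Luminescent ATP signal served as the viability read-out, measured 15-30 min after adding ATP detection reagent to trophozoites that had been incubated with compounds for 48 hrs at 37 deg C anaerobically at 100 cells/well.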
ELG1 DNA repair: ELG1-dependent DNA repair inhibition | HEK293T ELG1-luciferase reporter, luminescence, 16 h; DNA damage induced by 5-fluorouridine | Potency, µM (series often up to 46.1 µM), usual class: inhibitors | 330,000 tested, 2.3% active; note: nearly all actives have a fitted effect of over 55% in size
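Quantitative HTS, concentration-response format. 2,000 cells/well co-treated with 5-fluorouridine and compound, 16 hr in 5% CO2 at 37 °C; ONE-Glo luminescence read after 30 min.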
IL1B secr inh: inflammasome signaling inhibition, IL-1 beta readout | 360,000 tested, 4.7% active | THP-1 LPS/ATP IL-1B secretion, AlphaLISA, 16 h; stronger effect = lower value | activity change, % at 57.5 µM; in the data active = activity change below about -50%; inconclusive = mostly about -30% to -49%
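THP-1 cells pretreated 1 hr with compounds (up to 57.5 uM final), then stimulated with LPS (250 ng/mL final) plus ATP (1.25 mM final); secreted IL-1B measured by AlphaLISA after 16 hr, decreased signal indicating inhibition.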
TDP1 inh: inhibitors of human tyrosyl-DNA phosphodiesterase TDP1; Potency, µM (highest dose often 130 µM), usual class: inhibitors; AID 485290; recombinant TDP1, AlphaScreen DNA substrate cleavage; 350,000 tested, 0.28% active; Q9NUW8; note: nearly all actives have a fitted effect of over 40% in size
Target sequence (Q9NUW8 whole entry, looked up): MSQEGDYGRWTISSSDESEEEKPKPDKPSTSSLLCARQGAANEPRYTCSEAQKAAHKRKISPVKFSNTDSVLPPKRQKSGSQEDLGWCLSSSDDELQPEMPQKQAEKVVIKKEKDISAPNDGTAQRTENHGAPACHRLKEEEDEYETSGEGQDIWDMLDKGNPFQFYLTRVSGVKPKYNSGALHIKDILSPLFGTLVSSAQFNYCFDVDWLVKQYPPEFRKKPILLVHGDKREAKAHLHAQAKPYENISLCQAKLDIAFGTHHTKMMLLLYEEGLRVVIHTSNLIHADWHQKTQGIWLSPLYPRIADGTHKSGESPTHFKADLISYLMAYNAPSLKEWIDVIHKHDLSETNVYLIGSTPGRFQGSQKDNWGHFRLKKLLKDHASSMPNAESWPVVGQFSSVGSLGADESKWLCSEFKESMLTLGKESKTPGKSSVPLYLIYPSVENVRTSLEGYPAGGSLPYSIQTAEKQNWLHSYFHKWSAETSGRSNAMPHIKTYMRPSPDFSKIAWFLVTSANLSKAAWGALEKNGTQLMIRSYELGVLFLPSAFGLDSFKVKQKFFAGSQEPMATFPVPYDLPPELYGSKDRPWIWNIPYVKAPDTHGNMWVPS
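E. coli-derived human Tdp1, 1 nM final. Cpd preinc 15 min RT; substrate 15 nM final, 5 min RT; AS bead mix 10 ug/ml final, 10 min RT. Signal loss = tyrosine-FITC cleavage. No-enzyme wells = max signal.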
TDP1 cell CPT: growth inhibition of DT40 Tdp1-/-;hTDP1 cells with camptothecin (screen for TDP1 inhibitors); 420,000 tested, 12% active; Potency, µM (highest dose often 46.2 µM), usual class: inhibitors; chicken DT40 Tdp1-/-;hTDP1 cells + 20 nM CPT, ATP luminescence, 48 h; note: nearly all actives have a fitted effect of over 55% in size
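Chicken DT40 Tdp1-/- cells stably complemented with human TDP1 were seeded at 400 cells/well in medium containing 20 nM camptothecin, exposed to pin-transferred compounds, and grown at 37 °C for at least 48 hr. Viability was read as ATP luminescence.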
Numbers stand for hits; - = inactive; ? = inconclusive; . = no result given; [ ] = dose if it differs, or a comment. Shown are actives, neighbours in structure and some others; about 19% of the full set was active somewhere. Unless noted, calls come from the whole dose curve; as a rule, active = well fitted curve in the direction sought with a large enough effect; inconclusive = small, poorly fitted or top-dose-only effect, or another doubt; inactive = no such curve, though single readings can be large; an effect the other way counts as inactive or inconclusive.

SMILES	DT40 TDP1 no CPT	Giardia kill	ELG1 DNA repair	IL1B secr inh	TDP1 inh	TDP1 cell CPT
COC(=O)[C@@]1(Cc2ccc(F)cc2)[C@H]2c3cc(C(=O)N(C)C)n(Cc4ccc(S(C)(=O)=O)cc4)c3C[C@H]2CN1C(=O)c1ccccc1	?	.	.	-	-	21µM
CCn1cc(C2N3CC4(CC)CN2CC(CC)(C3)C4=O)c2ccccc21 (centres undefined)	18µM	.	.	.	-	?
O=C(NCc1ccc(Cl)cc1)C1CCN(c2nnc(N3CCCC3=O)s2)CC1	-	-	-	-	.	-
CS(=O)(=O)c1ccccc1C(=O)Nc1ccc(-c2nc3ccccc3o2)cc1	23.1µM	-	?	-	-	?
Cc1ccc(-n2nnnc2CNC(=O)c2ccccc2S(C)(=O)=O)cc1C	-	.	.	.	-	-
CCc1ccc(S(=O)(=O)Nc2c(C)n(C)n(-c3ccccc3)c2=O)cc1	-	-	-	-	.	-
Cc1ccc(/C=C2\SC(=O)N(CCC(=O)N3CCN(C)CC3)C2=O)cc1	23.1µM	-	?	-	-	18.4µM
COc1cc2c(cc1NC(=O)CCCCCN1C(=O)CCC1=O)oc1ccccc12	?	-	21µM	?	-	?
O=C(NCCc1ccccc1)c1nc(-c2ccc(Cl)cc2)n2c1CCCCC2	10µM	.	.	.	-	12µM
COC1=CC(=O)C(O)=C/C1=C\C=C\c1ccccc1	4.61µM	.	.	.	-	2.59µM
O=C(Nc1ccc(Br)cn1)c1cccc2ccccc12	2.1µM	-	.	-	.	2.1µM
O=C(C[C@@H]1C/C=C\CCC(=O)OC[C@@H]2CCCN2C1=O)N[C@H](CO)Cc1ccccc1	-	-	-	-	-	-
CC(=O)N1CCC(N(CCN2CCOCC2)C(=S)Nc2ccc(C)c(C)c2)CC1	-	-	-	-	-	-
CN(C[C@@H](Cc1cccc2ccccc12)N(C[C@H](Cc1ccccc1)N(CCc1ccccc1)N=O)N=O)N=O	-	-	-	-	-	?
CC(=O)OC[C@H]1O[C@@H](O/N=C(\C)CCN2CCCCc3nc(C)c(C)cc32)[C@H](OC(C)=O)[C@@H](OC(C)=O)[C@H]1OC(C)=O	.	.	.	.	-[21 µM]	.
Cc1ccccc1Nc1cc(C(=O)NCCc2ccc(Cl)cc2)c2ccccc2n1	?	.	.	.	-	?
Cc1ccc(NC(=O)c2ncn(CCCN3CCN(c4ncccn4)CC3)n2)cc1C	?	-	.	-	.	?
Cc1c(C(=O)Nc2cccnc2)oc2ccc(Br)cc12	?	-	?	-	-	?
CC(NC(=O)Nc1cccc([N+](=O)[O-])c1)(C(F)(F)F)C(F)(F)F	?	-	-	-	-	3.7µM
COc1ccc(Cl)cc1Cn1c(C)c(C(=O)NCc2cccc(Cl)c2)sc1=O	?	.	.	-	.	15µM
Cc1cc(C)c(C)c(S(=O)(=O)NCc2ccncc2)c1C	13µM	-	2.9µM	-	-[0.0935 µM]	21µM
N#Cc1c(-c2ccccc2)cc(-c2ccccc2)nc1SCC(O)CS(=O)(=O)Cc1ccccc1 (centres undefined)	5.8µM	.	.	.	-[12.3 µM]	10µM
CC1=C(C(=O)N2CCCC(C(=O)c3cccc4ccccc34)C2)OCCO1 (centres undefined)	16µM	-	-	?	-	?
Cc1ccc2c(CSc3nc4ccccc4c(=O)n3CCCO)cc(=O)oc2c1C	23.1µM	-	?	-	-	?
COc1cccc(C2C3=C(N=c4s/c(=C\c5ccc(OCC(=O)O)cc5)c(=O)n42)c2ccccc2CC3)c1 (centres undefined)	?	-	-	-	.	-
SMILES	DT40 TDP1 no CPT	Giardia kill	ELG1 DNA repair	IL1B secr inh	TDP1 inh	TDP1 cell CPT
Cc1cc(/C=C2\SC(=O)NC2=O)c(C)n1-c1ccc(N(C)C)cc1	-	-	-	-	.	-
CCCOc1ccc(-c2nc3ccccc3c(=O)o2)cc1	-	.	.	.	.	-
O=C(NCc1cccs1)c1csc([C@@H]2O[C@H](CO)[C@H](O)[C@H](O)[C@H]2O)n1	-	.	.	-	.	-
O=C(c1cc(-c2ccc(Cl)cc2)on1)N(Cc1ccc(F)cc1)Cc1ccco1	20.6µM	.	.	.	-	?
C#CC[N+](C)(C)CCCCCCCCCCCC	0.651µM	-	-	-87.6	-	1.3µM
Cc1cccc2sc(N(CCCN(C)C)C(=O)c3ccc(C(=O)c4ccccc4)cc3)nc12	?	-	-	-	-	?
COc1ccc2[nH]cc(CCNc3ncnc4ccc(-c5ccc6c(c5)OCO6)cc34)c2c1	16µM	.	.	.	.	?
